The entries come from a sample that favours hits as a whole.
ST2 inh: IL1RL1 inhibition; Q01638; AlphaLISA ST2-Fc/biotin-IL-33 interaction, 1 h; inhibition, % for hits at 17 µM; actives 2.3% (n = 78,000); AID 1259354; in the data active = inhibition above about 30%
Target sequence (Q01638 whole entry, looked up): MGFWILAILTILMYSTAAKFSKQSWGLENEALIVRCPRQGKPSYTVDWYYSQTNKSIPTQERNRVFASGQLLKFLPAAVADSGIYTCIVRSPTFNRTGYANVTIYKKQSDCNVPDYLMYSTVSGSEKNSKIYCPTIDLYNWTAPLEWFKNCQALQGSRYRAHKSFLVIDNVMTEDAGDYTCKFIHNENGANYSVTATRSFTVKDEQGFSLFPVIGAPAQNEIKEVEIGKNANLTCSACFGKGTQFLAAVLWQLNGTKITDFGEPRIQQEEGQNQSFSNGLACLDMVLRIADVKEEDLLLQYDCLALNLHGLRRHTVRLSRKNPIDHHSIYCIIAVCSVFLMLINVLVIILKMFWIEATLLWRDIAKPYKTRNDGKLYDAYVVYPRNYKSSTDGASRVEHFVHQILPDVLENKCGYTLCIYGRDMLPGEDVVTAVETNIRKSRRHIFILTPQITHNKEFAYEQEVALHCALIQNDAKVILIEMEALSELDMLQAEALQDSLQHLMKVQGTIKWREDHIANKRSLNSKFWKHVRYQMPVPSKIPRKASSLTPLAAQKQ
The depositor's hits bear a star; i = inactive; ! = a repeat was not active.

SMILES	ST2 inh
O=C(CCc1c[nH]c2ccccc12)NCCc1n[nH]c2c1CCCC2	i
CCc1ccccc1NC1=NC2CS(=O)(=O)CC2S1 (configuration not stated)	i
Cc1cc(NCCO)n2c(nc3ccccc32)c1C#N	i
Cc1ccc(S(=O)(=O)Nc2cccc(C(=O)NN)c2)cc1	i
COc1ccc(NC(=O)C(C)(C)C)cc1	i
Cn1cc(CC(=O)NCC2CCCO2)c2ccccc21 (configuration not stated)	i
COc1cc(C2Nc3ccccc3NC3=C2C(=O)CC(c2ccccc2)C3)ccc1OC(C)=O (configuration not stated)	i
O=C(CCC1=NS(=O)(=O)c2ccccc2N1)NCc1ccco1	i
O=C(C1CCCN(C2CCN(Cc3ccncc3)CC2)C1)N1CCCNCC1 (configuration not stated)	i
Cc1ccc(NC(=O)C2CCC(C)(C(=O)O)C2(C)C)cc1 (configuration not stated)	i
CN(C)c1ccc(NC(=O)c2ccc(Cl)cc2)cc1	i
Cc1ccc(C(C)C)cc1S(=O)(=O)N1CCOCC1	i
COc1cccc2ccc(C3C(=O)c4ccccc4C3=O)nc12	i
COc1ccc(-c2csc(/C(C#N)=C/c3ccccc3[N+](=O)[O-])n2)cc1	i
CCn1c(/C=C/c2ccc(F)cc2)nc2ccccc2c1=O	i
O=C(C[C@@H]1CCNC[C@@H]1Cc1cc(COc2ccccc2)on1)N1CCOCC1	i
Cc1ccc2c(c1)c1c3n2CCN(C(=O)c2ccccc2)C3CCC1 (configuration not stated)	30%*
N#Cc1c(N)n(-c2ccc(C(=O)O)cc2)c2nc3ccccc3nc12	36%*
CCOC(=O)c1c(C)n(-c2ccccc2)c2ccc(OC(=O)c3ccco3)cc12	i
COc1ccc(NC(=O)COc2ccc(Br)cc2Br)c(OC)c1	i
O=C(NC1CCCN(c2ncccn2)C1)c1csc(Cc2ccccc2)n1 (configuration not stated)	i
CCn1c2ccccc2c2nnc(SCC(=O)N3CCCc4ccccc43)nc21	i
NS(=O)(=O)c1ccc(N=Cc2ccc(Br)cc2)cc1	i
COc1ccc(-c2nc3s/c(=C\c4ccc(N(C)C)cc4)c(=O)n3n2)cc1	i
Cc1cc(C)c(Nc2nnc(Cc3ccccc3)c(=O)[nH]2)c(C)c1	i
SMILES	ST2 inh
O=C1CCCC2=C1C(c1ccc(Br)cc1)n1nc(SCc3ccncc3)nc1N2 (configuration not stated)	i
Cc1ccc(-c2cnc(N)cn2)c2cccnc12	i
O=C(CCc1nnc(Cc2ccc(-c3ccccc3)cc2)o1)N1CCSCC1	i
CCCN=C(NS(=O)(=O)c1ccc(C)cc1)c1ccc(F)cc1	i
Cc1ccccc1-c1ncc(CNCCc2ccccn2)s1	i
Cc1cc(C)c(S(=O)(=O)Nc2c(C)n(C)n(-c3ccccc3)c2=O)c(C)c1	i
O=[N+]([O-])c1ccccc1N1CCN(S(=O)(=O)c2ccc(Cl)c(Cl)c2)CC1	30%*
CC(=O)NC(=O)c1cc2cc(Br)ccc2oc1=Nc1ccccc1F	i
Cc1ccccc1Cn1c(=O)n(CCCC(=O)NCc2ccco2)c(=O)c2sccc21	33%*!
Cc1cc(S(=O)(=O)N=C2C=CC(=O)c3ccccc32)ccc1Cl	42%*
CCOC(=O)C1(Cc2ccccc2C(F)(F)F)CCN(C(=O)c2ccccn2)CC1	i
N#Cc1ccc(N=c2oc3ccccc3cc2C(=O)Nc2ccccc2)cc1	33%*
c1cc(CCSC2CCCCC2)ccn1	i
CCCc1ccc2oc(C(=O)NCCc3cccnc3)c(C)c2c1	i
Cc1ccc2oc(-c3cc(N)ccc3O)nc2c1	45%*
CCn1cnc2cc(NCc3cccc(OC)c3)ccc21	i
CN(C)CCN(C)[C@H]1[C@@H]2OC[C@@H](O2)[C@@H](NCc2ccc(OC(F)(F)F)cc2)[C@@H]1O	i
Cc1cccn2c(=O)c3cc(C(=O)NC4CCCCCC4)n(C)c3nc12	i
Cc1cc(C)n(-c2n[nH]c(=O)c3ccccc23)n1	i
O=C(COc1ccccc1/C=C1/NC(=O)NC1=O)Nc1ccc(F)cc1	i
O=C1CC(N2CCCCCCC2)C(=O)N1c1ccc(Br)cc1 (configuration not stated)	i
O=C1CSC(c2cccc3ccccc23)N1c1ccccc1 (configuration not stated)	i
O=C1CCC(=O)NCCCCCN(O)C(=O)CCC(=O)NCCCCCN(O)C(=O)CCC(=O)NCCCCCN1	39%*
O=C(Nc1nccs1)C1Cc2ccccc2CN1S(=O)(=O)c1cccs1 (configuration not stated)	i
CCSc1nnc2c(n1)OC(c1ccc(OC)cc1)Nc1ccccc1-2 (configuration not stated)	i
SMILES	ST2 inh
Cc1cnc(C)c(-c2ccccc2C(=O)N(C(C)C)C(C)C)n1	i
COc1ccccc1CNC(=O)COc1ccc(C(C)C)cc1	i
Cc1cc(OCCCCn2ccnc2)cc(C(C)C)c1	i
O=C(Nc1ccccc1[N+](=O)[O-])c1ccc(S(=O)(=O)N2CCCCC2)cc1	35%*
CCOc1ccc(C(=O)Nc2c3c(nn2C(C)(C)C)CS(=O)C3)cc1 (configuration not stated)	i
COc1ccc(N2C(=O)C3CC=CCC3C2=O)c(OC)c1 (configuration not stated)	i
c1ccc(N=c2scc(-c3ccccc3)n2Cc2cccnc2)cc1	41%*
Cc1cc(C)c(NC(=O)CN2CCN(Cc3ccccc3F)S2(=O)=O)c(C)c1	i
CC(SCc1ccccc1)C(=O)NC(C)c1ccccc1 (configuration not stated)	i
CC(=O)NC(=O)c1cc2cc(Cl)cc(Cl)c2oc1=Nc1cccc(C#N)c1	i
O=C(CCN1CCCCC1c1nccs1)Nc1nnc(C2CC2)s1 (configuration not stated)	i
CN(CCCNC(=O)C1CCCN1c1nnc(N2CCCC2=O)s1)C1CCCCC1 (configuration not stated)	i
CC1CCCC(NC(=O)C2CC(=O)N(c3ccc(F)c(Cl)c3)C2)C1C (configuration not stated)	i
Cc1ccsc1CN1CC(=O)N(c2ccc(Cl)c(Cl)c2)C1=O	i
O=C(Nc1c(C(=O)Nc2ccccc2F)oc2ccccc12)c1cccs1	i
COc1cc(-c2oc(-c3ccc(O)c(OC)c3)c(C)c2C)ccc1O	i
O=C(CCc1nc(-c2ccccc2F)no1)Nc1cnc2ccccc2c1	i
Cc1ccc(-n2c(SCc3ccc(F)cc3)nc3c(c2=O)SCC3)cc1	31%*!
CO[C@H]1CN(C(=O)c2cccc3cnccc23)CC[C@H]1N	i
Cc1cccn2c(=O)c3cc(C(=O)Nc4ccccc4C#N)sc3nc12	i
Cc1ccc(Cl)cc1N1C(=O)c2c(C)nc3ccccc3c2C1=O	31%*
CC(=O)c1cc2c(N)c(C(=O)c3ccc(Cl)cc3)sc2nc1C	38%*
N#CCCS(=O)(=O)c1ccc(Cc2ccc(S(=O)(=O)CCC#N)cc2)cc1	i
CC1(C)CC(=O)c2sc(NC(=O)c3ccc(S(=O)(=O)N4CCCCC4)cc3)nc2C1	i
CC1=C(C(=O)OCCc2ccccc2)C(c2ccc(C)s2)NC(=O)N1C (configuration not stated)	i
